The list is not random: actives were taken first. Their share in the collection is about 9%.
BAZ2B block – qHTS Assay for Inhibitors of BAZ2B | Bromodomain adjacent to zinc finger domain protein 2B (Homo sapiens), Q9UIF8 | Potency, µM (highest dose often 114 µM), for inactives: at the top dose activity change, negative = inhibition, actives largely listed as inhibitors | AlphaScreen BAZ2B-H3K14Ac peptide displacement | hit rate 4.4% among 360,000; note: % is set by controls: 0 for no effect and ±100 for the full control effect; nearly all actives have a fitted effect of over 60% in size
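Multi-concentration screen (max 110 uM) measuring displacement of acetylated histone H3 peptide from BAZ2B by AlphaScreen, using 50 nM protein, 50 nM peptide and 10 ug/mL streptavidin donor plus Ni-chelate acceptor beads.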
PLK1 PBD block – qHTS for Inhibitors of PLK1-PDB (polo-like kinase 1 - polo-box domain): Primary Screen; AID 720504, 2013; Plk1 PBD binding of FITC phosphopeptide, fluorescence polarization; Potency, µM, inactives show max response, negative = inhibition, hits mostly inhibitors; hit rate 2.8% among 360,000; note: series mostly up to about 57 µM; % is set by controls: 0 for no effect and ±100 for the full control effect; nearly all actives have a fitted effect of over 65% in size
JMJD2A Tudor inh – qHTS Assay for Inhibitors of JMJD2A-Tudor Domain | Lysine-specific demethylase 4A (Homo sapiens), O75164 | hit rate 4.4% among 390,000 | AID 504339, 2011 | AlphaScreen JMJD2A-Tudor / H3K4me3 peptide binding | Potency, µM (series often up to 114 µM), for inactives: top-dose activity change, negative = inhibition, usual class: inhibitors; note: % is set by controls: 0 for no effect and ±100 for the full control effect; nearly all actives have a fitted effect of over 50% in size
G9a inh – qHTS Assay for Inhibitors of Histone Lysine Methyltransferase G9a; Potency, µM (series often up to 102 µM), without a hit: at the highest dose activity, negative = inhibition, hits mostly inhibitors; Histone-lysine N-methyltransferase EHMT2 (Homo sapiens), Q96KQ7; hit rate 8.8% among 350,000; AID 504332, 2011; G9a H3K9 monomethylation, AlphaScreen, 2 h; note: % is set by controls: 0 for no effect and ±100 for the full control effect; nearly all actives have a fitted effect of over 75% in size
Target sequence (Q96KQ7 913-1193 limits assumed): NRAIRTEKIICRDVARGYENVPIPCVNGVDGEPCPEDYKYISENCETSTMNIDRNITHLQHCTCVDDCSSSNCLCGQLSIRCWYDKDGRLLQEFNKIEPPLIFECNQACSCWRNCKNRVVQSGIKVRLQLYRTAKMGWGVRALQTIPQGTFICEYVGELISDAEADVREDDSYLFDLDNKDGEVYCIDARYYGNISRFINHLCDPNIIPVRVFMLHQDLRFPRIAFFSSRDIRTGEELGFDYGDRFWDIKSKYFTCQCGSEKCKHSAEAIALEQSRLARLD
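Chemiluminescent proximity detection of H3K9 monomethylation, read after 10 min bead incubation in the dark. Reaction: 20 nM G9a, 500 nM biotin-H3K9 peptide, 20 uM SAM cofactor, 2 h, room temperature, following 15 min enzyme-compound preincubation.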
HP1b chromo inh – HTS for Inhibitors of HP1-beta Chromodomain Interactions with Methylated Histone Tails; Chromobox protein homolog 1 (Homo sapiens), P83916; AlphaScreen HP1-beta / biotin-H3K9me3 peptide binding; Potency, µM (titrated, usually from 114 µM), for the others: top-dose activity change, negative = inhibition, most hits filed as inhibitors; hit rate 0.56% among 390,000; AID 540317, 2011; note: nearly all actives have a fitted effect of over 70% in size
Target sequence (P83916 whole entry, looked up): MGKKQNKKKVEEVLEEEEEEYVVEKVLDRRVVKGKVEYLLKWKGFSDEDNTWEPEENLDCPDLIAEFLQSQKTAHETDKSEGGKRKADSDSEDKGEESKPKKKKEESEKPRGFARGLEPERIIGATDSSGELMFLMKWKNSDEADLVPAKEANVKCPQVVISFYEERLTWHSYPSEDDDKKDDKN
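Compound inhibition of the preformed complex between 50 nM HP1-beta and 50 nM biotinylated H3K9me3 peptide was read by AlphaScreen. Buffer was PBS pH 7.4 with 0.01% Tween-20. Incubations ran 30 min at room temperature, with 10 ug/mL donor/acceptor beads.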
ALOX12 inh – Primary qHTS assay for inhibitors of human arachidonate 12S-lipoxygenase (ALOX12): Round 2. purified 12hLO, xylenol orange hydroperoxide absorbance. Potency, µM (series often up to 108 µM), without a hit: top-dose activity change, negative = inhibition, actives largely listed as inhibitors. hit rate 1.1% among 580,000; note: % is set by controls: 0 for no effect and ±100 for the full control effect
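Hydroperoxide product was detected by ferrous iron/xylenol orange as the 573 to 405 nm absorbance ratio. Arachidonic acid at 40 uM (final) was turned over for 30 min at room temperature by 150 nM human 12hLO, pH 7.0 Hepes buffer, after 15 min compound preincubation.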
Active calls of the source: *; [ ] = another dose, or the depositor's remark. Calls come from the whole dose curve; as a rule, active = well fitted curve in the direction sought with a large enough effect; inconclusive = small, poorly fitted or top-dose-only effect, or another doubt; inactive = no such curve, though single readings can be large; an effect the other way counts as inactive or inconclusive. Potency is the fitted concentration of half-maximal effect.

How did N#Cc1c(NC(=O)/C=C/C(=O)O)sc2c1CCN(Cc1ccccc1)C2 do in these assays?
BAZ2B block: 50µM*; PLK1 PBD block: -15%; JMJD2A Tudor inh: inconclusive; G9a inh: inconclusive; HP1b chromo inh: 42%; ALOX12 inh: 30%

How did CC(=O)Nc1ccc(C)c([N+](=O)[O-])c1 do in these assays?
BAZ2B block: 6%; PLK1 PBD block: 0%; JMJD2A Tudor inh: 4%; G9a inh: -3%; HP1b chromo inh: 11%; ALOX12 inh: -2%

Results for Cc1ccc(C)c(-n2c(CNC(=O)c3ccco3)nnc2SCC(=O)N2CCc3ccccc32)c1 ?
BAZ2B block: -8%; PLK1 PBD block: -1%; JMJD2A Tudor inh: -3%; G9a inh: 39%[12.7 µM]; HP1b chromo inh: 23%; ALOX12 inh: -2%

How did COCc1nc(-c2ccc(OC3CCN(C(=O)CCc4ccc(OC)cc4)C3)cc2)no1 (configuration not stated) do in these assays?
ALOX12 inh: 6%

How did CCCOc1ccc(Cl)cc1CNc1ccccc1 do in these assays?
BAZ2B block: 35%; PLK1 PBD block: 17µM*; JMJD2A Tudor inh: 57%; G9a inh: 206%; HP1b chromo inh: 52%; ALOX12 inh: -14%

How did O=C(N/N=C/C=C\c1ccco1)c1cccs1 do in these assays?
BAZ2B block: 45µM*; PLK1 PBD block: -11%; JMJD2A Tudor inh: -23%; G9a inh: inconclusive; HP1b chromo inh: 7%; ALOX12 inh: inconclusive

Results for O=C(Nc1ccc2oc(=O)ccc2c1)c1ccc(-c2cccc([N+](=O)[O-])c2)o1 ?
BAZ2B block: 35µM*; PLK1 PBD block: -4%; JMJD2A Tudor inh: -32%; G9a inh: inconclusive; HP1b chromo inh: -1%; ALOX12 inh: inconclusive

What do the screens show for `O=C(c1cc(-c2ccco2)on1)N1CCCc2ccccc21`?
BAZ2B block: inconclusive; PLK1 PBD block: inconclusive; JMJD2A Tudor inh: 56µM*; G9a inh: 13µM*; HP1b chromo inh: -8%; ALOX12 inh: inconclusive

How did O=C(COc1nnc2ccccn12)N1CCN(S(=O)(=O)c2ccccc2)CC1 do in these assays?
PLK1 PBD block: -1%; JMJD2A Tudor inh: 1%; HP1b chromo inh: 23%; ALOX12 inh: -1%

How did N#C/C(=C\c1c(Cl)cccc1Cl)c1nc2ccccc2o1 do in these assays?
BAZ2B block: -30%; PLK1 PBD block: 0.42µM*; JMJD2A Tudor inh: -35%; G9a inh: -7%[59 µM]; HP1b chromo inh: -23%; ALOX12 inh: -20%

How did COCCNC(=O)c1nc(-c2c(C)cccc2C)c2ccccn12 do in these assays?
ALOX12 inh: 37%[176 µM]

Results for O=C(CSc1nc2[nH]ncc2c(=O)[nH]1)Nc1cccc(Cl)c1 ?
BAZ2B block: -20%; PLK1 PBD block: 4%; JMJD2A Tudor inh: -1%; G9a inh: inconclusive; HP1b chromo inh: 37%; ALOX12 inh: -11%

Results for Cc1ccccc1Cc1sc(N)nc1C ?
ALOX12 inh: 14µM*

Results for NC(=O)COc1ccc(/C=C2\C(=O)ON=C2c2ccccc2)cc1 ?
BAZ2B block: -18%; PLK1 PBD block: 2.1µM*; JMJD2A Tudor inh: -2%; G9a inh: 16%[12.7 µM]; HP1b chromo inh: 13%; ALOX12 inh: 7.1µM*

What do the screens show for `Cc1cc(C(=O)N/N=C/c2cccnc2)n[nH]1`?
BAZ2B block: 2%; PLK1 PBD block: 4%; JMJD2A Tudor inh: -2%; G9a inh: 23%; HP1b chromo inh: 50%; ALOX12 inh: 7%

Results for Oc1cccc(C(=S)N2CCCCC2)c1 ?
BAZ2B block: -20%; PLK1 PBD block: 11µM*; JMJD2A Tudor inh: -10%[11.4 µM]; G9a inh: 32µM*; HP1b chromo inh: -23%; ALOX12 inh: inconclusive

How did Cc1c(Cl)ccc2c(C(=O)O)cc(-c3ccccc3)nc12 do in these assays?
BAZ2B block: inconclusive; PLK1 PBD block: 24µM*; JMJD2A Tudor inh: -13%[11.4 µM]; HP1b chromo inh: 13%; ALOX12 inh: -22%

Results for Cc1nccn1CC(O)COC1CCCCC1 (configuration not stated) ?
BAZ2B block: 32µM*; PLK1 PBD block: -8%; JMJD2A Tudor inh: 18µM*; G9a inh: inconclusive; HP1b chromo inh: inconclusive; ALOX12 inh: inconclusive

Results for O=[N+]([O-])c1ccc(Cl)c2cccnc12 ?
BAZ2B block: -3%; PLK1 PBD block: -23%; JMJD2A Tudor inh: -16%; G9a inh: 11%; HP1b chromo inh: 14%; ALOX12 inh: -25%

Results for COc1ccc(-c2c[n+](CC(=O)c3ccccc3)c3n2CCCCC3)cc1 ?
BAZ2B block: 0%; PLK1 PBD block: -5%; JMJD2A Tudor inh: -19%; G9a inh: 14%[12.7 µM]; HP1b chromo inh: 21%; ALOX12 inh: 0%

What do the screens show for `O=C(CCCN1C(=O)/C(=C/c2ccc3c(c2)OCO3)SC1=S)Nc1ccc(C(=O)O)cc1`?
BAZ2B block: -18%; PLK1 PBD block: 2%; JMJD2A Tudor inh: inconclusive; G9a inh: 28%; HP1b chromo inh: -2%; ALOX12 inh: 14µM*

How did CC(=O)/C(=N/Nc1ccccc1)Sc1nnc(CCc2ccccc2)n1-c1ccccc1 do in these assays?
BAZ2B block: 9%; PLK1 PBD block: -11%; JMJD2A Tudor inh: inconclusive; G9a inh: inconclusive; HP1b chromo inh: -9%; ALOX12 inh: -9%

What do the screens show for `Cn1nnnc1SCCNC(=O)C1CCC(=O)N(Cc2cccc(C(F)(F)F)c2)C1` (configuration not stated)?
PLK1 PBD block: 0%; ALOX12 inh: 9%

Screens: PubChem, National Center for Advancing Translational Sciences (NCATS)
